Assay outcomes deposited in PubChem by National Center for Advancing Translational Sciences (NCATS).
D1 ag: Allosteric Agonists of the Human D1 Dopamine Receptor: qHTS; D(1A) dopamine receptor (Homo sapiens), P21728; HEK293 T-REx D1 cells, calcium flux, agonist mode; activation, % at 2 µM; hit rate 1% among 360,000; AID 504660, 2011
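Inducible HEK293 T-REx D1 cells, force-coupled to calcium signalling, were plated at 4000 cells/well with tetracycline and held overnight at 30 C. After no-wash calcium dye loading, compound-evoked calcium rise over 180 s flagged agonists.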
D1 PAM: Potentiators of Human D1 Dopamine Receptor: qHTS; potentiation, % at 10 µM; HEK293 TREx D1 cells, calcium flux, dopamine EC20 potentiation; AID 504651, 2011; hit rate 0.036% among 360,000; in the data active = potentiation above about 30%
TRHR ag: qHTS for Small Molecule Agonists and Allosteric Enhancers of Human TRH Receptor: Primary Screen for Agonists; Thyrotropin-releasing hormone receptor (Homo sapiens), P34981; TRHR cells, calcium flux fluo-8, FDSS agonist mode; activation, % at 2 µM; hit rate 0.18% among 360,000
Target sequence (P34981 whole entry, looked up): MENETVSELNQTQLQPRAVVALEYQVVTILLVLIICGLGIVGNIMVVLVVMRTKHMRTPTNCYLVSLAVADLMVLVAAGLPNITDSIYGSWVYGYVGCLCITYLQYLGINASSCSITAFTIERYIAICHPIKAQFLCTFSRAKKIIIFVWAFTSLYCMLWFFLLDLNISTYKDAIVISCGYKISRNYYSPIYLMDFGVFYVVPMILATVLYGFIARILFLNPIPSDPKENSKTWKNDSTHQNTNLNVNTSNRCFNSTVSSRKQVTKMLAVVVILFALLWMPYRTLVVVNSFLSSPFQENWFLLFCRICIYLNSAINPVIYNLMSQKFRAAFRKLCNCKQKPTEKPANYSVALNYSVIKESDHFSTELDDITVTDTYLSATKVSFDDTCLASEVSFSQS
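Agonist-mode FDSS calcium read (Ex 480/Em 530, 1 s cycles) in 1536-well TRHR cells with fluo-8 dye, after 10-cycle baseline and 23 nL compound addition; TRH at EC20 (10 nM final) added afterwards for the enhancer phase.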
D1 antag: Antagonist of Human D 1 Dopamine Receptor: qHTS. D(1A) dopamine receptor (Homo sapiens), P21728. HEK293 TREx D1 cells, calcium flux, dopamine EC80; active compounds read low. activity change, negative = inhibition, % at 10 µM. hit rate 3.2% among 360,000. AID 504652, 2011; in the data active = activity change below about -30%
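After overnight tetracycline induction at 30 C, force-coupled D1 HEK293 cells took up a no-wash calcium dye at room temperature. Compounds were added and monitored 180 s, and the response to EC80 dopamine was then recorded.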
TRHR PAM: qHTS for Small Molecule Agonists and Allosteric Enhancers of Human TRH Receptor: Primary Screen for Enhancers; hit rate 0.66% among 360,000; TRHR cells, fluo-8 calcium fluorescence, EC20 TRH enhancement; Thyrotropin-releasing hormone receptor (Homo sapiens), P34981; AID 493056, 2011; enhancement, % at 2 µM; in the data active = enhancement above about 30%
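Enhancer read-out: after compound pinning and an initial kinetic agonist-mode read, an EC20 of TRH (10 nM final) was injected and fluo-8 calcium signal (Ex 480/Em 530) followed at 1 s/cycle for 100 cycles in TRHR-expressing cells.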
Of the large screens only hits and unclear results are named; the others gave an inactive call; ! = not active in a repeat. Hits are enriched below; roughly 4.7% of the tested compounds scored in any of these assays. Cut-off read from the data, not from the text of the source, unless noted: active = activation above about 30%; inactive = the rest.

COc1ccccc1N1CCN(CCCCN2C(=O)C3CCCCN3C2=O)CC1 (stereo not drawn)	none
COc1cccc(C2CC(=O)Nc3c2c(=O)n(C)c2ncnn32)c1OC (stereo not drawn)	none
Cc1nn(CC(=O)NCc2cccc(F)c2)c(=O)c2c(C)n(-c3ccc(Cl)cc3)nc12	none
CC1CN(C(=O)COC(=O)COc2ccc(C#N)cc2)CC(C)O1 (stereo not drawn)	D1 antag -47.0
CCC(=O)N1CCc2cc(Br)cc(S(=O)(=O)N3CCN(c4ccc(C)cc4)C(C)C3)c21 (stereo not drawn)	none
O=C(CSc1nnc2scc(-c3ccccc3)n12)N1CCN(Cc2ccccc2)CC1	TRHR PAM 39
COc1cccc(C(=O)N(Cc2nc(-c3ccc(Cl)cc3)no2)C(C)C)c1OC	none
COc1ccccc1/C=C/C(=O)Nc1nc2n(n1)C(c1ccc(F)cc1)C=C(c1ccccc1)N2 (stereo not drawn)	none
Cc1onc(-c2c(F)cccc2Cl)c1C(=O)N1CCc2ccccc21	none
COc1ccc(OC)c(NC(=O)NNC(=O)COc2ccc([N+](=O)[O-])cc2)c1	D1 antag -49.1
O=[S+]([O-])(c1ccc2c(c1)OCCO2)N1CCN([S+](=O)([O-])c2c(F)cc(O)cc2F)CC1	none
Cc1ccccc1Cn1c(=O)n(CC2CCC(C(=O)N3CCC(C)CC3)CC2)c(=O)c2sccc21 (stereo not drawn)	none
Cc1cccc(NC(=O)CNC(=O)c2ccc3nc[nH]c3c2)c1C	none
Nn1c(SCC(=O)Nc2ccc3c(c2)OCCO3)nnc1-c1ccccn1	D1 antag -36
Cn1nccc1C(=O)Oc1ccc(/C=N/NC(=O)c2ccccc2O)cc1	none
Cc1cc(C(C)(C)CC(C)(C)C)ccc1OCCOCC[N+](C)(C)Cc1ccccc1	D1 ag 101
O=C(CSc1nc2ccc(NC(=O)CSc3nnnn3-c3ccccc3)cc2s1)Nc1ccccc1	none
CN(CC(=O)NCc1ccc(F)cc1)CC(=O)Nc1ccc(Cl)c(C(F)(F)F)c1	D1 antag -33.4
CC(C)C[C@H](NC(=O)c1[nH]cnc1C(=O)N[C@H](C)c1ccccc1)C(=O)OC(C)(C)C	none
Cc1cccn2c(=O)nc(SCC(=O)c3ccc(Cl)cc3)nc12	none
COc1ccc(C)cc1-n1nnnc1SCC(=O)Nc1cc(C)on1	D1 antag -51
Cc1ccc(N=Nc2c(O)[nH]c3ccc(F)cc23)cc1	D1 ag 117, D1 antag -48
Cc1ccc(-n2nnnc2CNC(=O)c2ccc3c(c2)OCO3)cc1C	none
O=C(Cn1cnc([N+](=O)[O-])n1)N/N=C/c1cc(Cl)ccc1O	none
O=C(NCCNc1ccc([N+](=O)[O-])cc1C(F)(F)F)c1ccccc1	D1 antag -31
O=C(NN=C1C2CC3CC1CC(Cl)(C3)C2)c1cccs1	D1 antag -39
COc1ccc(-c2ccc(-c3noc(-c4ccccc4)n3)c(OC)n2)cc1	D1 antag -45.6
Cc1ccc(-n2[nH]c(C)c(C=Nc3ccc(Br)cn3)c2=O)cc1	D1 antag -33.0
O=C(CSc1nnc(COc2ccc(Cl)cc2)o1)N1CCCC1	none
CSC1=NSC2=NC(=O)/C(=C/c3coc4ccccc4c3=O)C(=N)N12	D1 ag 275, TRHR ag 78
CCN(CC)C(=O)c1cccc(NC(=O)c2ccc3c(=O)n4c(nc3c2)CCC4)c1	D1 antag -40.5
N#CC(C#N)=C/C=C(\Nc1ccc(Cl)cc1)c1ccc(Cl)cc1	D1 ag 79
CCOc1cc(CNCCSc2nnnn2-c2ccccc2)cc(Cl)c1OC	D1 ag 40
COc1cccc(C2=NN(C(C)=O)C(c3cn(-c4ccccc4)nc3-c3cccs3)C2)c1 (stereo not drawn)	none
CCCCCCOc1ccc(/C(C)=N/NC2=NCCN2)cc1	D1 ag 39.1
Cc1cc(NC(=O)c2ccc3c(c2)N(Cc2cccc(Cl)c2)C(=O)c2ccccc2S3=O)ccc1Br (stereo not drawn)	none
CCCc1c(C(=O)N/N=C/c2cccs2)nnn1-c1nonc1N	D1 ag 31
COc1ccc(Nc2cc(C)nc3ccc(OC)cc23)cc1	none
CCC(C(=O)O/N=C(\N)c1ccccc1)c1ccccc1 (stereo not drawn)	none
COc1ccc(NC(=S)NC2CC3CCCC(C2)N3C2CC2)cc1 (stereo not drawn)	D1 antag -38
Cc1nnsc1-c1onc(C)c1C(=O)Nc1cc(Cl)cc(Cl)c1	D1 antag -34
COc1ccccc1CNC(=O)C1CCN(S(=O)(=O)c2ccc(-n3cnnn3)cc2)CC1	D1 antag -39
Cc1ccccc1OCC(=O)Nc1ccc(OCc2cc(=O)n3ccsc3n2)cc1	none
Oc1ccc2nnc3c(Br)cnn3c2c1	D1 ag 171, TRHR ag 52
COc1ccc(CC(=O)NCC(c2ccc(Cl)cc2)N2CCOCC2)cc1 (stereo not drawn)	D1 antag -43
Cc1cc(OCCSc2nnc(-c3cccs3)n2C)ccc1Cl	D1 ag 34.8
Cc1cccc(OCCSCc2nc3ccccc3[nH]2)c1	none
O=C(CCl)Nc1ccccc1Sc1ccc(Cl)cc1	none
COc1ccc(C(=O)Nc2nc3n(n2)C(c2ccccc2)C=C(c2ccccc2)N3)cc1 (stereo not drawn)	D1 ag 32
Cc1ccc(NC(=O)c2c(C)nn(-c3ccccc3)c2-n2cccc2)c(Cl)c1	D1 antag -33
Cc1ccc(-c2csc3nnc(SCC(=O)N4CCN(Cc5ccccc5)CC4)n23)cc1	none
CCCc1cc(=O)n2[nH]c(NCc3cccs3)nc2n1	D1 antag -37
CCN(CC)c1ccc(/C=C2\C(=N)N3N=C(CC(=O)N4CCOCC4)SC3=NC2=O)cc1	D1 ag 115, TRHR ag 34
O=c1c(/C=C(\O)c2ccc(F)cc2)nc2ccccc2n1-c1ccccc1	D1 ag 159.5, TRHR ag 75.9
CCN(CC)c1cc(C)c2cc(NC(=O)/C=C/c3ccccc3Cl)ccc2n1	none
CCc1ccc(NC(=O)C2CCCN(S(=O)(=O)c3ccc4c(c3)CC(C)N4C(C)=O)C2)cc1 (stereo not drawn)	none
Cc1cccc(N(CC(=O)NCCSCc2ccco2)S(=O)(=O)c2ccccc2)c1	none
Cc1oc2cc(O)ccc2c(=O)c1Oc1ccc2ccccc2c1	D1 antag -37
Cc1[nH]nc2c1C(c1ccc(F)cc1)C(C#N)=C(N)O2 (stereo not drawn)	none
COc1ccc(C(=O)Nc2ccc(S(=O)(=O)N(Cc3ccccc3)c3ccccc3)cc2)cc1	none
COC(=O)c1ccccc1NC(=O)Cn1c(=O)n(CCCC(=O)NCc2ccccc2OC)c(=O)c2ccccc21	none
